Test results as given in article PMC5540273 (PLoS ONE, 2017).

How the values were obtained:
Conditions in all cases: concentration: 1 μM, replicates: in singlicate; n = 1
CHEK1 = tested on: CHEK1
CHEK2 = tested on: CHEK2
CIT = tested on: CIT
CLK1 = tested on: CLK1
CLK2 = tested on: CLK2
CLK3 = tested on: CLK3
CLK4 = tested on: CLK4
CSF1R-autoinhibited = tested on: CSF1R-autoinhibited
CSF1R = tested on: CSF1R
CSK = tested on: CSK
CSNK1A1L = tested on: CSNK1A1L
CSNK1A1 = tested on: CSNK1A1
CSNK1D = tested on: CSNK1D
CSNK1E = tested on: CSNK1E
CSNK1G1 = tested on: CSNK1G1
CSNK1G2 = tested on: CSNK1G2
CSNK1G3 = tested on: CSNK1G3
CSNK2A1 = tested on: CSNK2A1
CSNK2A2 = tested on: CSNK2A2
CTK = tested on: T1, CTK
T1 construct: gene MATK
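Further: KINOMEscan kinase panel screen.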

## O=C1Cc2cc(Nc3nc(NCc4cccc(S(=O)(=O)C(F)(F)F)c4)ncc3C(F)(F)F)ccc2N1
CHEK1
  %Inh: 0%
CHEK2
  %Inh: 0%
CIT
  %Inh: 0%
CLK1
  %Inh: 0%
CLK2
  %Inh: 0%
CLK3
  %Inh: 0%
CLK4
  %Inh: 0%
CSF1R-autoinhibited
  %Inh: 0%
CSF1R
  %Inh: 9%
CSK
  %Inh: 3%
CSNK1A1L
  %Inh: 0%
CSNK1A1
  %Inh: 12%
CSNK1D
  %Inh: 0%
CSNK1E
  %Inh: 0%
CSNK1G1
  %Inh: 11%
CSNK1G2
  %Inh: 0%
CSNK1G3
  %Inh: 0%
CSNK2A1
  %Inh: 12%
CSNK2A2
  %Inh: 5%
CTK
  %Inh: 5%

## Cc1cccc(-c2nc(-c3ccc(S(C)(=O)=O)cc3)sc2-c2ccncc2)c1
CHEK1
  %Inh: 0%
CHEK2
  %Inh: 1%
CIT
  %Inh: 9%
CLK1
  %Inh: 0%
CLK2
  %Inh: 0%
CLK3
  %Inh: 0%
CLK4
  %Inh: 11%
CSF1R-autoinhibited
  %Inh: 0%
CSF1R
  %Inh: 9%
CSK
  %Inh: 8%
CSNK1A1L
  %Inh: 9%
CSNK1A1
  %Inh: 18%
CSNK1D
  %Inh: 16%
CSNK1E
  %Inh: 36%
CSNK1G1
  %Inh: 0%
CSNK1G2
  %Inh: 20%
CSNK1G3
  %Inh: 0%
CSNK2A1
  %Inh: 0%
CSNK2A2
  %Inh: 14%
CTK
  %Inh: 0%

## COc1ccc(S(=O)(=O)NC2CCN(c3cc(C)nc(Nc4cccc(C#N)c4)n3)CC2)cc1.O=C(O)C(F)(F)F [GSK1653539]
CHEK1
  %Inh: 0%
CHEK2
  %Inh: 14%
CIT
  %Inh: 0%
CLK1
  %Inh: 20%
CLK2
  %Inh: 0%
CLK3
  %Inh: 56%
CLK4
  %Inh: 3%
CSF1R-autoinhibited
  %Inh: 0%
CSF1R
  %Inh: 1%
CSK
  %Inh: 0%
CSNK1A1L
  %Inh: 0%
CSNK1A1
  %Inh: 0%
CSNK1D
  %Inh: 19%
CSNK1E
  %Inh: 54%
CSNK1G1
  %Inh: 12%
CSNK1G2
  %Inh: 0%
CSNK1G3
  %Inh: 30%
CSNK2A1
  %Inh: 0%
CSNK2A2
  %Inh: 4%
CTK
  %Inh: 0%

## Cc1nnc(-c2ccc(C)c(-c3ccc(C(=O)Nc4ccc(NS(C)(=O)=O)cc4)cc3)c2)o1 [GW702865]
CHEK1
  %Inh: 0%
CHEK2
  %Inh: 30%
CIT
  %Inh: 7%
CLK1
  %Inh: 2%
CLK2
  %Inh: 0%
CLK3
  %Inh: 2%
CLK4
  %Inh: 0%
CSF1R-autoinhibited
  %Inh: 37%
CSF1R
  %Inh: 1%
CSK
  %Inh: 0%
CSNK1A1L
  %Inh: 0%
CSNK1A1
  %Inh: 0%
CSNK1D
  %Inh: 14%
CSNK1E
  %Inh: 0%
CSNK1G1
  %Inh: 0%
CSNK1G2
  %Inh: 15%
CSNK1G3
  %Inh: 17%
CSNK2A1
  %Inh: 0%
CSNK2A2
  %Inh: 15%
CTK
  %Inh: 0%

## O=C(NCCNc1ccnc(Nc2ccc(F)cc2)n1)Nc1ccccc1F [GSK1379880]
CHEK1
  %Inh: 11%
CHEK2
  %Inh: 0%
CIT
  %Inh: 47%
CLK1
  %Inh: 24%
CLK2
  %Inh: 0%
CLK3
  %Inh: 2%
CLK4
  %Inh: 0%
CSF1R-autoinhibited
  %Inh: 0%
CSF1R
  %Inh: 9%
CSK
  %Inh: 0%
CSNK1A1L
  %Inh: 16%
CSNK1A1
  %Inh: 0%
CSNK1D
  %Inh: 11%
CSNK1E
  %Inh: 9%
CSNK1G1
  %Inh: 1%
CSNK1G2
  %Inh: 0%
CSNK1G3
  %Inh: 16%
CSNK2A1
  %Inh: 0%
CSNK2A2
  %Inh: 3%
CTK
  %Inh: 0%

## O=C(c1ccc(-c2cc(-c3c[nH]nc3-c3ccccn3)ccn2)cc1)N1CCOCC1 [GW812171]
CHEK1
  %Inh: 0%
CHEK2
  %Inh: 0%
CIT
  %Inh: 0%
CLK1
  %Inh: 0%
CLK2
  %Inh: 0%
CLK3
  %Inh: 0%
CLK4
  %Inh: 0%
CSF1R-autoinhibited
  %Inh: 12%
CSF1R
  %Inh: 16%
CSK
  %Inh: 51%
CSNK1A1L
  %Inh: 0%
CSNK1A1
  %Inh: 32%
CSNK1D
  %Inh: 49%
CSNK1E
  %Inh: 17%
CSNK1G1
  %Inh: 19%
CSNK1G2
  %Inh: 0%
CSNK1G3
  %Inh: 0%
CSNK2A1
  %Inh: 0%
CSNK2A2
  %Inh: 0%
CTK
  %Inh: 49%

## NS(=O)(=O)CCc1cccc(Nc2nccc(-c3c(-c4cccc(NC(=O)c5c(F)cccc5F)c4)nn4ccccc34)n2)c1 [GSK336735]
CHEK1
  %Inh: 4%
CHEK2
  %Inh: 0%
CIT
  %Inh: 53%
CLK1
  %Inh: 27%
CLK2
  %Inh: 10%
CLK3
  %Inh: 100%
CLK4
  %Inh: 21%
CSF1R-autoinhibited
  %Inh: 21%
CSF1R
  %Inh: 99.7%
CSK
  %Inh: 97.5%
CSNK1A1L
  %Inh: 7%
CSNK1A1
  %Inh: 0%
CSNK1D
  %Inh: 33%
CSNK1E
  %Inh: 90.4%
CSNK1G1
  %Inh: 14%
CSNK1G2
  %Inh: 5%
CSNK1G3
  %Inh: 19%
CSNK2A1
  %Inh: 9%
CSNK2A2
  %Inh: 9%
CTK
  %Inh: 0%
